# Results published in PubChem BioAssay (NCI).
# Compounds without any hit were thinned out: in the full panel of roughly 79,000, 15% have a hit. Unmarked numbers belong to inactive results. Activity calls are given as the source filed them. No stated cut-off is given here; in the data, active means growth inhibition above about 70%; inactive means the rest.
# Experiments:
# [1] = NCI Yeast Anticancer Drug Screen. Data for the rad50 strain (AID 155);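 further: 0% = growth of vehicle-only cultures of the same strain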; conditions: S. cerevisiae rad50 strain growth inhibition, stronger effect = higher value
# How it was run: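 DNA repair mutant yeast, compound exposure, growth read-out; inhibition is taken relative to vehicle.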
# [2] = NCI Yeast Anticancer Drug Screen. Data for the mec2-1 strain (AID 157); conditions: S. cerevisiae mec2-1 strain, stronger effect = higher value
# How it was run: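 Each compound was tested on mec2-1 yeast, a strain altered in DNA damage repair or cell cycle control. Growth inhibition is reported relative to vehicle.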
# [3] = NCI Yeast Anticancer Drug Screen. Data for the sgs1 mgt1 strain (AID 161);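 further: 0% = growth of cultures given vehicle only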; conditions: S. cerevisiae sgs1 mgt1 strain, stronger effect = higher value
# How it was run: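 Genetically altered yeast, compound exposure, growth inhibition relative to vehicle.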
# [4] = NCI Yeast Anticancer Drug Screen. Data for the cln2 rad14 strain (AID 165);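 further: 0% = growth equal to vehicle treated cultures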; conditions: S. cerevisiae cln2 rad14 strain, stronger effect = higher value
# How it was run: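 Test compounds were added to cln2 rad14 yeast cultures; inhibition of growth was then determined by comparison with vehicle treatment.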
# [5] = NCI Yeast Anticancer Drug Screen. Data for the bub3 strain (AID 167); conditions: S. cerevisiae bub3 mutant strain, stronger effect = higher value
# How it was run: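 In this screen, a yeast mutant lacking normal mitotic checkpoint function is challenged with compound. Relative growth versus vehicle gives the inhibition value.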
# [6] = NCI Yeast Anticancer Drug Screen. Data for the mlh1 rad18 strain (AID 175); conditions: S. cerevisiae mlh1 rad18 strain growth inhibition, stronger effect = higher value
# How it was run: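 Inhibition values reflect reduced growth of mutant yeast versus vehicle-treated controls following compound exposure; the mutations affect DNA damage repair.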
# [7] = NCI Yeast Anticancer Drug Screen. Data for the rad50EPP+ strain (AID 151);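 further: 0% = growth of vehicle-treated control cultures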; conditions: S. cerevisiae rad50 mutant strain, stronger effect = higher value
# How it was run: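 Genetically defined yeast (rad50EPP+, DNA damage repair alteration) is grown with compound, and inhibition of growth is expressed relative to vehicle-treated controls.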
# [8] = NCI Yeast Anticancer Drug Screen. Data for the mgt1 strain (AID 153); conditions: S. cerevisiae mgt1 mutant growth inhibition, stronger effect = higher value
# How it was run: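 In the mgt1 strain, test compounds were added and growth inhibition was determined relative to vehicle-treated controls.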
# [9] = NCI Yeast Anticancer Drug Screen. Data for the rad14 strain (AID 159);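 further: 0% = growth of vehicle-treated control cultures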; conditions: S. cerevisiae rad14 strain growth inhibition, stronger effect = higher value
# How it was run: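 DNA repair-defective yeast, compound-exposed; % growth inhibition derived by comparison with vehicle-treated controls.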
# [10] = at 5.0 µM (retest, dose inferred, filed as 0.5)
# [11] = at 50.0 µM (retest, dose inferred, filed as 5.0)
compound,measurement,setting,value
[Pt].c1ccc(P(CCP(c2ccccc2)c2ccccc2)CCP(c2ccccc2)c2ccccc2)cc1,growth inhibition,[1]; at 1.2 µM,-13%
same,growth inhibition,[1]; at 3.7 µM,11%
same,growth inhibition,[1]; [10],22%
same,growth inhibition,[1]; at 11.0 µM,23%
same,growth inhibition,[1]; at 33.0 µM,94% (active)
same,growth inhibition,[1]; [11],90% (active)
same,growth inhibition,[1]; at 50.0 µM,79% (active)
same,growth inhibition,[1]; at 100.0 µM,93% (active)
same,growth inhibition,[2]; at 1.2 µM,-27%
same,growth inhibition,[2]; at 3.7 µM,-14%
same,growth inhibition,[2]; [10],-3%
same,growth inhibition,[2]; at 11.0 µM,6%
same,growth inhibition,[2]; at 33.0 µM,94% (active)
same,growth inhibition,[2]; [11],94% (active)
same,growth inhibition,[2]; at 50.0 µM,85.2% (active)
same,growth inhibition,[2]; at 100.0 µM,94% (active)
same,growth inhibition,[3]; [10],8%
same,growth inhibition,[3]; [11],90% (active)
same,growth inhibition,[3]; at 50.0 µM,82% (active)
same,growth inhibition,[4]; [10],43%
same,growth inhibition,[4]; [11],91% (active)
same,growth inhibition,[4]; at 50.0 µM,79.2% (active)
same,growth inhibition,[5]; at 1.2 µM,8%
same,growth inhibition,[5]; at 3.7 µM,4%
same,growth inhibition,[5]; [10],4%
same,growth inhibition,[5]; at 11.0 µM,26%
same,growth inhibition,[5]; at 33.0 µM,96% (active)
same,growth inhibition,[5]; [11],91% (active)
same,growth inhibition,[5]; at 50.0 µM,75.7% (active)
same,growth inhibition,[5]; at 100.0 µM,95% (active)
same,growth inhibition,[6]; [10],16%
same,growth inhibition,[6]; [11],92% (active)
same,growth inhibition,[6]; at 50.0 µM,75.8% (active)
C/C(=N\O)C(CN(C)C)C(c1ccccc1)c1c(O)c2ccccc2oc1=O (stereo not drawn),growth inhibition,[1]; [10],25%
same,growth inhibition,[1]; [11],25%
same,growth inhibition,[1]; at 50.0 µM,76.5% (active)
same,growth inhibition,[2]; [10],12%
same,growth inhibition,[2]; [11],12%
same,growth inhibition,[2]; at 50.0 µM,63.4%
same,growth inhibition,[3]; [10],15%
same,growth inhibition,[3]; [11],15%
same,growth inhibition,[3]; at 50.0 µM,82.2% (active)
same,growth inhibition,[4]; [10],4%
same,growth inhibition,[4]; [11],4%
same,growth inhibition,[4]; at 50.0 µM,75.8% (active)
same,growth inhibition,[5]; [10],12%
same,growth inhibition,[5]; [11],12%
same,growth inhibition,[5]; at 50.0 µM,74.7% (active)
O=C(NNC(=O)OCC(Cl)(Cl)Cl)OCC(Cl)(Cl)Cl,growth inhibition,[7]; at 1.2 µM,0%
same,growth inhibition,[7]; at 3.7 µM,-2%
same,growth inhibition,[7]; at 11.0 µM,-1%
same,growth inhibition,[7]; at 33.0 µM,0%
same,growth inhibition,[7]; at 100.0 µM,11%
same,growth inhibition,[8]; at 1.2 µM,0%
same,growth inhibition,[8]; at 3.7 µM,-4%
same,growth inhibition,[8]; at 11.0 µM,48%
same,growth inhibition,[8]; at 33.0 µM,91% (active)
same,growth inhibition,[8]; at 100.0 µM,97% (active)
same,growth inhibition,[1]; at 1.2 µM,-1%
same,growth inhibition,[1]; at 3.7 µM,0%
same,growth inhibition,[1]; [10],-12%
same,growth inhibition,[1]; at 11.0 µM,0%
same,growth inhibition,[1]; at 33.0 µM,1%
same,growth inhibition,[1]; [11],1%
same,growth inhibition,[1]; at 50.0 µM,20.6%
same,growth inhibition,[1]; at 100.0 µM,23%
same,growth inhibition,[2]; at 1.2 µM,-6%
same,growth inhibition,[2]; at 3.7 µM,-8%
same,growth inhibition,[2]; [10],-6%
same,growth inhibition,[2]; at 11.0 µM,-4%
same,growth inhibition,[2]; at 33.0 µM,4%
same,growth inhibition,[2]; [11],6%
same,growth inhibition,[2]; at 50.0 µM,20.9%
same,growth inhibition,[2]; at 100.0 µM,32%
same,growth inhibition,[9]; at 1.2 µM,1%
same,growth inhibition,[9]; at 3.7 µM,1%
same,growth inhibition,[9]; at 11.0 µM,3%
same,growth inhibition,[9]; at 33.0 µM,6%
